These results are taken from article PMC7819943, “Rice protein-binding microarrays: a tool to detect cis-acting elements near promoter regions in rice”.

In all, about 68,000 sequences were measured (“fluorescence intensity (a.u.)”: median about 9,100, highest 2% from about 16,000 on). What follows is part of a selection rich in the highest values, with near analogues and random picks from the rest.

OsWRKY34, sequence (Q0JBA9 entry or part of it): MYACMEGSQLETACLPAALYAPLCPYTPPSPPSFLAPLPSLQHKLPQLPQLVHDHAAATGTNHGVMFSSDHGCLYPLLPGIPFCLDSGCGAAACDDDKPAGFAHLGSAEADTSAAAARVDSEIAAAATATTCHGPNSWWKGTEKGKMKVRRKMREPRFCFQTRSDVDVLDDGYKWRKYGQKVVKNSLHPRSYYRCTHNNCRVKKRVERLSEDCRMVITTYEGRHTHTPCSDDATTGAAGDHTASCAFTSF

For the assay, the target named is OsWRKY34 (Oryza sativa, UniProt Q0JBA9 1-250). Briefly: protein-binding microarray (RPBM); PBS, 2% BSA, 51.3 ng/ul salmon testes DNA, 50 uM zinc acetate, 200 nM TF, 25 C, 1 h; high values mean tight binding. As to conditions: protein: recombinant; tags: N-terminal polyhistidine and DsRed monomer fusion (pET32a); label: CyDye5-dUTP incorporated in the synthesized complementary strand; 3' TTTTT single-stranded linker to array surface; dsDNA, one strand shown. In a few lines:
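Using Ni–NTA, transcription factors fused N-terminally to polyhistidine and DsRed were purified after expression in E. coli BL21-CodonPlus. These were incubated at 200 nM with a blocked, double-stranded custom Agilent array for 1 h at 25 °C in a buffer containing 50 µM zinc acetate, and the array was washed. The binding signal is per-feature fluorescence intensity (arbitrary units) on an Axon 4000B scanner.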
As for “CGGGCTCTGGTTTTACCGAATAAATGCTCTGGGCCTAATACGGAGTCACCTAGTGCAG”, the binding signal is 8020 fluorescence intensity (a.u.). Consider “TGGCCGGAGCTAGGGTGGGTGGGTGGTTGGCCGCACCACCCGGAGTCACCTAGTGCAG”, for which the binding signal was 8250 fluorescence intensity (a.u.). Under “TTAGTACTATTAATTTGGTGGGGTTGGGTGGGTGCTGTAACGGAGTCACCTAGTGCAG” stands 16700 fluorescence intensity (a.u.); under “TGGTGTCTCATAATTCTCTACATGGTATCAAATACTGGTTCGGAGTCACCTAGTGCAG”, 9610 fluorescence intensity (a.u.); under “TTTAGGGGTGTTTGGTTGAGGGGTGAGTGGGATGGGTTGGCGGAGTCACCTAGTGCAG”, 10300 fluorescence intensity (a.u.).

On to “GCTTGCTCCAGGTGACCCAACTTTTCCATTTCCATGCATTCGGAGTCACCTAGTGCAG”, for which the binding signal is 11300 fluorescence intensity (a.u.). “GTAATTCTGTTGTCATACGGTTTATTGTGTGGTTGCTGAACGGAGTCACCTAGTGCAG”: the binding signal is 9010 fluorescence intensity (a.u.). For “CTCGTTGTCGTGCTGCTTGTAATTCATCTAGTTTGTCTACCGGAGTCACCTAGTGCAG” the value was 10000 fluorescence intensity (a.u.). For “TCTCTCTGTGTGTGTTTGTGTCATATATGAGTTTGTGGGTCGGAGTCACCTAGTGCAG”, the binding signal is 9570 fluorescence intensity (a.u.).

As for “AGCGATACTCTACTGCTACCTTGTCCCAACATGCTGGGCTCGGAGTCACCTAGTGCAG”, the binding signal is 8260 fluorescence intensity (a.u.). “ACACGGCCACCCGCATCCGCACCACCCGCAAGCCGCGACGCGGAGTCACCTAGTGCAG”: the binding signal is 9450 fluorescence intensity (a.u.). Take “AATCAGAATATTACCTTCTTGTATTTGTTCTCTGTAGGAACGGAGTCACCTAGTGCAG”: the binding signal is 8870 fluorescence intensity (a.u.).

For “CTCGCTAGCCCTCTGAACCTTGCAGTTTGTTGTTTGCACCCGGAGTCACCTAGTGCAG”, the binding signal is 13600 fluorescence intensity (a.u.). Under “ATCCTCCGCCGCCGCCTCACCTCCTCCGCCACCGCGCTCGCGGAGTCACCTAGTGCAG” stands 8270 fluorescence intensity (a.u.); under “ATCCGATCTCTCTTCTCATTCTCTTCTCTTGGTTTGGGGTCGGAGTCACCTAGTGCAG”, 8220 fluorescence intensity (a.u.). In the case of “CGCGCGCGCGCGCGTACGTGGGAACAGAGAGCGGCGCCGACGGAGTCACCTAGTGCAG”, the binding signal is 27900 fluorescence intensity (a.u.). As for “CTACTTGTGCTGTGTCTTTGTTTTTCTTTCACATTTCTAGCGGAGTCACCTAGTGCAG”, the binding signal was 14300 fluorescence intensity (a.u.). Regarding “CGGGGAAGGAGAGGGGCGTTAGGGAGGAGGGGCGCACAGACGGAGTCACCTAGTGCAG”, the binding signal was 16800 fluorescence intensity (a.u.). For “TATTTGACGCCGTTGATTTTTTTAAATATGTTTGACCGTTCGGAGTCACCTAGTGCAG”, the binding signal is 11000 fluorescence intensity (a.u.). As to “ATCTTAAGCTGTCCTTTTTCATGCCGAGTCAGAGTTTCATCGGAGTCACCTAGTGCAG”, the binding signal was 9130 fluorescence intensity (a.u.). As to “TACTTGCACTTTACTATATTCTTGCTGTTACGCACCACATCGGAGTCACCTAGTGCAG”, the binding signal was 14600 fluorescence intensity (a.u.). Regarding “AATACGGTTTGGAAGGGATCTTTTTTGGTTGGTTGCACTGCGGAGTCACCTAGTGCAG”, the binding signal is 9650 fluorescence intensity (a.u.).

“CATCTACGTGCTCTCTTTGGTTGGGGTGTTCTTGCTGCTACGGAGTCACCTAGTGCAG”: the binding signal was 17700 fluorescence intensity (a.u.). On to “TTTCCAACCTGATCGGGTGCTGCCTTTTCATTCTTCCCTCCGGAGTCACCTAGTGCAG”, for which the binding signal was 8430 fluorescence intensity (a.u.). As to “ACTTTTTAAAACATGTTTGACCGTTCATCTTATTTAAAAACGGAGTCACCTAGTGCAG”, the binding signal was 8690 fluorescence intensity (a.u.).

Regarding “CCTTTCGTTTTATATTATAATTCGTTTTGACTTTTTTCTTCGGAGTCACCTAGTGCAG”, the binding signal is 10500 fluorescence intensity (a.u.). For “ACTTTTTATACGCAACTTTCATTGCATATATTTTACTTTTCGGAGTCACCTAGTGCAG” the value was 9540 fluorescence intensity (a.u.). “GATTCATCTTGCCCTCAAAGTTTCCTGCTTTGTTTGATCACGGAGTCACCTAGTGCAG”: the binding signal is 9520 fluorescence intensity (a.u.).

On to “TCAGGCTCTCACTCGCGCTGCATGCCACACTGCTTCTTCTCGGAGTCACCTAGTGCAG”, for which the binding signal is 16400 fluorescence intensity (a.u.).

As for “TCATACATGTGATCACTCACTCACTCTCACACACACTCTCCGGAGTCACCTAGTGCAG”, the binding signal was 10100 fluorescence intensity (a.u.).

Consider “TACTTATATTTACTTGCAGATCAGTTGCCTGCCAATACCGCGGAGTCACCTAGTGCAG”, for which the binding signal is 8390 fluorescence intensity (a.u.). For the sequence “GGCTGGGTGTTACAACTTTGTCCAAAACATCAATAATTATCGGAGTCACCTAGTGCAG”, the binding signal was 8610 fluorescence intensity (a.u.). For “GTTCTCTTTTTTGTTTGTCTTTCCTAGTGCAATATGTTTCCGGAGTCACCTAGTGCAG” the value was 10700 fluorescence intensity (a.u.); for “GGAGCTAGTCCAACCTACCGCAGTCACACCACCCCGCTATCGGAGTCACCTAGTGCAG”, 9270 fluorescence intensity (a.u.). With “CACCACACGTCACGCTTCCACCTCCACCTCCACCTCACTGCGGAGTCACCTAGTGCAG”, the binding signal was 11900 fluorescence intensity (a.u.). “AAGAAATCTCTTTGAAAAACTTGCATGCTAACTTGAGACGCGGAGTCACCTAGTGCAG”: the binding signal was 44900 fluorescence intensity (a.u.). Take “ATCCAATGGTATAATTTTTTTAGGGAAGGGTTTTTTTTTCCGGAGTCACCTAGTGCAG”: the binding signal is 12600 fluorescence intensity (a.u.). As to “CCAACCGCCGCGCCGCTTCGCTGTCTTCACCGTGCCGCTCCGGAGTCACCTAGTGCAG”, the binding signal was 8620 fluorescence intensity (a.u.). For “TGTGGGACGATGGGGAGGTGTGGGGACGCACGCGGGGCGACGGAGTCACCTAGTGCAG”, the binding signal is 10200 fluorescence intensity (a.u.). Under “AATTTATGGAGATCATTTTTTTTCTGTTTCAAAGGAAAAACGGAGTCACCTAGTGCAG” stands 19200 fluorescence intensity (a.u.); under “ATTCAGTGGATCCTGCTGCTCAAACTTTGCTGACTGAATTCGGAGTCACCTAGTGCAG”, 8820 fluorescence intensity (a.u.); under “TTTTCCGTGTTTTCCGTTTCTGTTTGTTTGGCTTTTTTTTCGGAGTCACCTAGTGCAG”, 18600 fluorescence intensity (a.u.).
